Reference: PubChem BioAssay (NCATS)
Results filed as inconclusive are left out. The source made the active and inactive calls. Unless noted, calls come from the whole dose curve; as a rule, active = well fitted curve in the direction sought with a large enough effect; inconclusive = small, poorly fitted or top-dose-only effect, or another doubt; inactive = no such curve, though single readings can be large; an effect the other way counts as inactive or inconclusive.

Experiments:
[1] = molecular target: Lysosomal acid glucosylceramidase (Homo sapiens) (UniProt P04062); test: Glucocerebrosidase-p2 (AID 348; in the data active = potency below about 10 µM; note: potency is the fitted concentration of half-maximal effect); conditions: purified GBA, blue fluorogenic substrate, 40 min
How it was run: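 Compounds titrated from 0.6 nM upwards against 0.2 nM enzyme in pH 5.9 citric acid/KH2PO4, taurocholate, tween-20; blue fluorogenic substrate 80 uM, 40 min room temperature, stopped and read Ex 365/Em 440 for AC50.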

[2] = AP1 Signaling Pathway (AID 357; active = well fitted curve in either direction with a large enough effect, not every such curve was filed as active; note: % is set by controls: 0 for no effect and ±100 for the full control effect); conditions: ME-180 AP-1-bla reporter, EGF-induced, beta-lactamase ratio, 5 h; at 7.69 µM (top of the series) unless noted
How it was run: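 AP-1-bla ME-180 cells with beta-lactamase reporter under AP-1 response element, stimulated with EC50 EGF; compounds titrated, 5 hours at 37 degrees Celsius. CCF4 read at 460/530 nm ratio; positive and negative modulators judged by AC50.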

[3] = molecular target: Cytochrome P450 1A2 (Homo sapiens) (UniProt P05177); test: p450-cyp1a2 (AID 410; calls by dose curve; note: potency is the fitted concentration of half-maximal effect;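 for activity change, negative = inhibition: -100% = full effect of reference inhibitor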); conditions: recombinant CYP1A2, luciferin-ME demethylation, luminescence; series mostly up to 57 µM
How it was run: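 Human CYP1A2 (20nM) demethylated Luciferin-ME at its Km (100uM) in 100mM KPO4. After 10 min compound preincubation, NADPH regeneration ran the reaction 60 min at room temperature. Luciferin was read by luminescence, normalized to 57 uM furafylline.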

[4] = NFAT Signaling Pathway (AID 444; active = well fitted curve in either direction with a large enough effect, not every such curve was filed as active;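 note: carbachol stimulus at about its EC50 of 1 µM final; % is set by controls: 0 for no effect and ±100 for the full control effect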); conditions: Jurkat NFAT-bla M1, carbachol, beta-lactamase ratio, 5 h; at 7.69 µM (top of the series) unless noted
How it was run: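 Jurkat cells carrying an NFAT-driven β-lactamase reporter and co-transfected muscarinic M1 receptor were treated with compound plus carbachol (1 uM final, an EC50 level) for 5 h at 37 °C. CCF4 loading followed for 1 h at RT; 460/530 nm ratio gave %activity.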

[5] = Stat Signaling Pathway (AID 446; active = well fitted curve in either direction with a large enough effect, not every such curve was filed as active;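 note: ME-180 cervical cancer cells given 40 pM IL-6 alongside compound; SIE-controlled beta-lactamase reporter measured as 460/530 nm FRET emission ratio; % is set by controls: 0 for no effect and ±100 for the full control effect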); conditions: ME-180 SIE beta-lactamase reporter, IL-6 stimulated, 5 h; at 7.69 µM (top of the series) unless noted
How it was run: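 ME-180 cells carrying a SIE-driven beta-lactamase reporter are stimulated with 40 pM IL-6 for 5 h at 37C in the presence of compound. The 460/530 nm FRET substrate ratio is read after 2.5 h at RT. Data are normalised to 300 pM IL-6 and to 125 nM JAK inhibitor controls.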

[6] = molecular target: Glucocorticoid receptor (Homo sapiens) (UniProt P04150); test: GR-GFP Redistribution (AID 450;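 active = compounds whose dose series gives a full or clear partial fitted curve of increased nuclear translocation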; note: potency is the fitted concentration of half-maximal effect); conditions: U2OS GR-GFP nuclear translocation, laser cytometry, 2 h
[7] = molecular target: Glucocorticoid receptor (Homo sapiens) (UniProt P04150); test: GR-EFC Redistribution (AID 451; calls by dose curve; note: potency is the fitted concentration of half-maximal effect); conditions: CHO-K1 GR-EFC translocation, beta-gal luminescence, 2 h
How it was run: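 CHO-K1 cells stably expressing nuclear-localized β-gal enzyme acceptor and GR fused C-terminally to the enzyme donor fragment; ligand-driven nuclear translocation restores β-gal by complementation. Compounds titrated up to 46 uM final, 2 h at 37 °C; luminescence read.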

[8] = molecular target: Mitogen-activated protein kinase 10 (Mus musculus) (UniProt Q61831); test: JNK3 AlphaScreen Assay (AID 530; active = well fitted curve in either direction with a large enough effect, not every such curve was filed as active;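 note: kinase came from lysate of stimulated human HepG2 cells; signal reports phosphorylation of biotinylated GST-cJun 1-79 at Ser73 with 10 µM ATP; % is set by controls: 0 for no effect and ±100 for the full control effect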); conditions: JNK3 lysate, c-Jun phosphorylation; series mostly up to 57.1 µM
How it was run: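 JNK3 came from HepG2 lysates pre-activated with IL-1beta and TNF-alpha and phosphorylated biotinylated GST-cJun (1-79) at 10 uM ATP, pH 7.6, room temperature. Compounds were titrated. AlphaScreen signal used anti-phospho-cJun (Ser73) antibody.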

[9] = molecular target: 3',5'-cyclic-AMP phosphodiesterase 4B (Homo sapiens) (UniProt Q07343); test: qHTS Assay for Inhibitors of PDE-IV (AID 607; active = well fitted activation curve with a large enough effect in the main read-out, with a control signal flat, not every such curve was filed as active; note: % of control where 0% means no effect); conditions: HEK293 ACTOne CNG channel cells, membrane potential fluorescence; series mostly up to 22.9 µM
How it was run: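 HEK293 ACTOne cells with CNG channel (1000/well), endogenous PDE4; membrane potential dye, compounds up to 22.9 uM final. Fluorescence Ex 535/Em 590; RO 20-1724 (100 uM final) as reference.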

[10] = molecular target: Cytochrome P450 3A4 (Homo sapiens) (UniProt P08684); test: qHTS Assay for Activators of Cytochrome P450 3A4 (AID 885); conditions: recombinant CYP3A4, Luciferin-PPXE luminescence, 60 min; series mostly up to 57.1 µM; note: nearly all actives have a fitted effect of over 65% in size
How it was run: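 Human CYP3A4 (20 nM) with Luciferin-PPXE at 25 uM (its KM) in 200 mM KPO4; 10 min compound preincubation, then NADPH regeneration and 60 min reaction at RT. Luciferin read by luminescence; normalized to 57 uM ketoconazole full inhibition.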

[11] = qHTS Assay for Lipid Storage Modulators (AID 1519; calls by dose curve); conditions: Drosophila S3 cells, BODIPY lipid droplet/cell ratio, laser cytometry, cells loaded with oleic acid; for activity change, negative = inhibition: at 57.5 µM (top of the series)
How it was run: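 Cells seeded at 5,000 per well were treated with compounds over a concentration series and loaded with oleic acid (400 uM, as added). Lipid droplet fluorescence (488 nm excitation, 500-530 nm channel) was read by laser-scanning cytometry and normalized to 20 uM Triacsin C.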

[12] = molecular target: Dual specificity protein kinase CLK4 (Homo sapiens) (UniProt Q9HAZ1); test: qHTS Assay for Inhibitors of CDC-like Kinase 4 (Kinase-Glo Assay) (AID 1770); conditions: recombinant Clk4, Kinase-Glo ATP depletion luminescence; series mostly up to 66.7 µM; note: nearly all actives have a fitted effect of over 65% in size; note: potency is the fitted concentration of half-maximal effect
How it was run: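 25 nM Clk4 with 100 uM RS repeat peptide and 1 uM ATP (final) in Tris pH7.5, 10 mM MgCl2, 4.5 h at room temperature. Remaining ATP measured by Kinase-Glo luciferase luminescence.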

[13] = molecular target: Dual specificity protein kinase CLK4 (Homo sapiens) (UniProt Q9HAZ1); test: qHTS Assay for Inhibitors of CDC-like Kinase 4 (ADP-Glo Assay) (AID 1771); conditions: recombinant CLK4, ADP-Glo luminescence; series mostly up to 80 µM; note: nearly all actives have a fitted effect of over 70% in size; note: potency is the fitted concentration of half-maximal effect
How it was run: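 Clk4 (25 nM) was incubated 1 hr at room temperature with 100 uM RS repeat peptide and 1 uM ATP in buffer with 2 mM MgCl2, 0.5 mM EGTA, 2.5 mM DTT. ADP formed was quantified by ADP-Glo luminescence.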

[14] = molecular target: Dual specificity protein kinase CLK4 (Homo sapiens) (UniProt Q9HAZ1); test: qHTS Assay for Inhibitors of CDC-like Kinase 4 (ADP-FP Assay) (AID 1795); conditions: Transcreener ADP fluorescence polarization; series mostly up to 50 µM; note: nearly all actives have a fitted effect of over 60% in size; note: potency is the fitted concentration of half-maximal effect
How it was run: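 Recombinant Clk4 (6.25 nM) phosphorylated 100 uM RS repeat peptide with 1 uM ATP in 25 mM Tris pH 7.5, 10 mM MgCl2, 0.5 mM EGTA, 2.5 mM DTT, 0.01% Triton X-100 for 1 h. ADP was detected by Transcreener ADP2 competitive fluorescence polarization after 30 min at room temperature.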

[15] = molecular target: Ubiquitin carboxyl-terminal hydrolase 1 (Homo sapiens) (UniProt O94782); test: Inhibitors of USP1/UAF1: Pilot qHTS (AID 504865); conditions: purified USP1/UAF1, Ub-rhodamine cleavage fluorescence; series mostly up to 54.9 µM;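 note: rhodamine fluorescence freed from ubiquitin-rhodamine substrate followed over time; top concentration of the series differs between compounds; % is set by controls: 0 for no effect and ±100 for the full control effect; nearly all actives have a fitted effect of over 35% in size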
How it was run: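 USP1/UAF1 complex at 1 nM preincubated 15 min at room temperature with compound, then Ub-Rho substrate added at 150 nM final. Fluorescence (480/540 nm) read kinetically in 50 mM HEPES pH 7.8, 0.5 mM EDTA, 1 mM TCEP, 0.1 mg/ml BSA, 0.01% Tween-20.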

[16] = Primary qHTS for small molecule stabilizers of the endoplasmic reticulum resident proteome: Secreted ER Calcium Modulated Protein (SERCaMP) assay (AID 1508630); conditions: SH-SY5Y GLuc-SERCaMP (Gaussia luciferase released on ER calcium loss) secretion, thapsigargin, luminescence; series mostly up to 38.4 µM; note: % is set by controls: 0 for no effect and ±100 for the full control effect
How it was run: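 GLuc-SERCaMP-expressing SH-SY5Y cells, pretreated 16 h with compound, are challenged with thapsigargin to empty ER calcium stores; after 4 h, coelenterazine is added directly to the medium and luminescence is imaged.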

[17] = measured here: cell count channel max response
[18] = measured here: lipid channel max response

Sequence of Cytochrome P450 1A2 (Homo sapiens) (P05177 whole entry, looked up): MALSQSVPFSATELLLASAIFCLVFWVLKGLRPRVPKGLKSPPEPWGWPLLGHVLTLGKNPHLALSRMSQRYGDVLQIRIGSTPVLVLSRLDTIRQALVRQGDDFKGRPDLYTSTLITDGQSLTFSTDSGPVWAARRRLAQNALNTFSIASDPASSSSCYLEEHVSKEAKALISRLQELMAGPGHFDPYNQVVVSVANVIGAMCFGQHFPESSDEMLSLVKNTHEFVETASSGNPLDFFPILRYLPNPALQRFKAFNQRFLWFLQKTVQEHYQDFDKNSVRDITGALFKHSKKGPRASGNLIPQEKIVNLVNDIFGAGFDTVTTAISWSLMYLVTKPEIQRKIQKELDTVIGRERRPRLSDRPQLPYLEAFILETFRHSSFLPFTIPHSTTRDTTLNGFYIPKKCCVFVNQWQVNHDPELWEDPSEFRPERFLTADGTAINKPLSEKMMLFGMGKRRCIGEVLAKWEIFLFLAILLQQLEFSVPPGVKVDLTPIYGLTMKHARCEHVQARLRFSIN
Sequence of Cytochrome P450 3A4 (Homo sapiens) (P08684 whole entry, looked up): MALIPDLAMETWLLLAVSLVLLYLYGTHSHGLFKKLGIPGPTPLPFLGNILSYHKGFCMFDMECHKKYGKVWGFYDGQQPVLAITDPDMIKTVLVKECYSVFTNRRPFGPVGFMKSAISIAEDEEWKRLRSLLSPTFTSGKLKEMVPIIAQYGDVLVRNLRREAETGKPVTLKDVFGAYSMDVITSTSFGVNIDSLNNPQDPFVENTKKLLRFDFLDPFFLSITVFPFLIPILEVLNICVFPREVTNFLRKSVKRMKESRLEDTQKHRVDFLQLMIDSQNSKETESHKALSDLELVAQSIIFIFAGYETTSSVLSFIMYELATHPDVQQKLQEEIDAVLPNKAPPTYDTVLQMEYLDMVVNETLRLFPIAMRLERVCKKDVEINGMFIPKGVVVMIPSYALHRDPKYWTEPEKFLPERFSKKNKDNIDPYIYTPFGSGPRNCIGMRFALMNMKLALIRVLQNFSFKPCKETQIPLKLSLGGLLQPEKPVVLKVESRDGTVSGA
Sequence of 3',5'-cyclic-AMP phosphodiesterase 4B (Homo sapiens) (Q07343 whole entry, looked up): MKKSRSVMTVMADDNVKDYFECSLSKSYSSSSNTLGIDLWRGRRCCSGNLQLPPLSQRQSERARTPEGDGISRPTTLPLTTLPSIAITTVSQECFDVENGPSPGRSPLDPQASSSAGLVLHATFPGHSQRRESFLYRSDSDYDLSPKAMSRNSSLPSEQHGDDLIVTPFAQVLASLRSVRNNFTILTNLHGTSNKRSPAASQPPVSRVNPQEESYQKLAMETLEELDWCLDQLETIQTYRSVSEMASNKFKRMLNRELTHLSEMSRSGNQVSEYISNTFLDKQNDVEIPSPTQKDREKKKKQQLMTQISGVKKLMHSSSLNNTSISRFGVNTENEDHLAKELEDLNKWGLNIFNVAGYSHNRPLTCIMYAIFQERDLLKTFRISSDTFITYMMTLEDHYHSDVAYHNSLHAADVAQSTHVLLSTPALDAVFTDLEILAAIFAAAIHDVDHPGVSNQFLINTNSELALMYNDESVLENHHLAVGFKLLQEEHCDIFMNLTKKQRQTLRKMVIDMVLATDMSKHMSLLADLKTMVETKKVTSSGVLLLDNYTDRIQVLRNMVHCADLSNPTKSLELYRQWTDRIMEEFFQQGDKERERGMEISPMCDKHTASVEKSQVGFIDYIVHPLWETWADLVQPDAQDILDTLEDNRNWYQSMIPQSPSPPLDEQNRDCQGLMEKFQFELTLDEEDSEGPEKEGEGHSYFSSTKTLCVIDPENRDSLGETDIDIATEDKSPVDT
Sequence of Lysosomal acid glucosylceramidase (Homo sapiens) (P04062 whole entry, looked up): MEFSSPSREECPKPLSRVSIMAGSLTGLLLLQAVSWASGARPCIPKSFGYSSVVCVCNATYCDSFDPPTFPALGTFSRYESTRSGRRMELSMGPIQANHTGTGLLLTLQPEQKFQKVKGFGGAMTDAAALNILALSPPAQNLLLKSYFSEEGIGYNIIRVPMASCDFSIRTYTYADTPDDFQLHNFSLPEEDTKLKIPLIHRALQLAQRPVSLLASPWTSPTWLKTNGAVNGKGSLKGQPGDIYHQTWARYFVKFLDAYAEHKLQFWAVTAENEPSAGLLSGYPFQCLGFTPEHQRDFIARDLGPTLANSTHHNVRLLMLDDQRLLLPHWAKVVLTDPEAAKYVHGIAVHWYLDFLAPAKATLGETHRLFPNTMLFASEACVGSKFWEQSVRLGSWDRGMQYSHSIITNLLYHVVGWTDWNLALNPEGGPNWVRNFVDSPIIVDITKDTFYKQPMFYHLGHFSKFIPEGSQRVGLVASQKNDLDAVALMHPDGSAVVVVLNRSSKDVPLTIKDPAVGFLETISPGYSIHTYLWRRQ
Sequence of Dual specificity protein kinase CLK4 (Homo sapiens) (Q9HAZ1 whole entry, looked up): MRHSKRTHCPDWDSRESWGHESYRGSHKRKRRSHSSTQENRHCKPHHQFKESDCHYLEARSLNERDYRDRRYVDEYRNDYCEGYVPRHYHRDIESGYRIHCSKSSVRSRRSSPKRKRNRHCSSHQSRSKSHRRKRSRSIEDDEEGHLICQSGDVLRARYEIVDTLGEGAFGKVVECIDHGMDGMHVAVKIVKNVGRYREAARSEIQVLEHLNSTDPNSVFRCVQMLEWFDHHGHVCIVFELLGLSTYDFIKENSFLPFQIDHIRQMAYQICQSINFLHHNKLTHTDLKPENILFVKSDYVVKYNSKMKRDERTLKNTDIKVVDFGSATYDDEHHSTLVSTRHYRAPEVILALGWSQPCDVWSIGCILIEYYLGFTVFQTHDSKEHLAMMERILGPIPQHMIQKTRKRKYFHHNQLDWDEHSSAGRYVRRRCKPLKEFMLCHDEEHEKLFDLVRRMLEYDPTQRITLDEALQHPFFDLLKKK
Sequence of Ubiquitin carboxyl-terminal hydrolase 1 (Homo sapiens) (O94782 whole entry, looked up): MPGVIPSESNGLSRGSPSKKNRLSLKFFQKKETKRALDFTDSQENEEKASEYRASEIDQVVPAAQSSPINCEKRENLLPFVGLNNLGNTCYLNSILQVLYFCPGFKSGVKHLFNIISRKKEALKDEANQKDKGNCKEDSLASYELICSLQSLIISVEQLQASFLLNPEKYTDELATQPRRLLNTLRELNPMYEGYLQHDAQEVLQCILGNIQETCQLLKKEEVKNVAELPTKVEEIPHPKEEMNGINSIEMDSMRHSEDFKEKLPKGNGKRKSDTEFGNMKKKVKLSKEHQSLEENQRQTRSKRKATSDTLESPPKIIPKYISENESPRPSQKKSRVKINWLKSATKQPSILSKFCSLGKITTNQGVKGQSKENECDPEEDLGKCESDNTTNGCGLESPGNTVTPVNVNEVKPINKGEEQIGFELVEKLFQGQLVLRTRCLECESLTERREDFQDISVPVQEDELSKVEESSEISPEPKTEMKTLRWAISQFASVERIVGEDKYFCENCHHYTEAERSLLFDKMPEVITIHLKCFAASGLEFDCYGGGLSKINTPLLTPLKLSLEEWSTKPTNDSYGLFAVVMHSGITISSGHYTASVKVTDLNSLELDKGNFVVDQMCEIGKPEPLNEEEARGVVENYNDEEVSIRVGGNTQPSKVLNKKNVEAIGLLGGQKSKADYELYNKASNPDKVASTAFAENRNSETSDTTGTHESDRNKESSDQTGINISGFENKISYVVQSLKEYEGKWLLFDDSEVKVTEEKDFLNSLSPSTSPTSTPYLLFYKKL
Sequence of Glucocorticoid receptor (Homo sapiens) (P04150 whole entry, looked up, the tested form may be a part): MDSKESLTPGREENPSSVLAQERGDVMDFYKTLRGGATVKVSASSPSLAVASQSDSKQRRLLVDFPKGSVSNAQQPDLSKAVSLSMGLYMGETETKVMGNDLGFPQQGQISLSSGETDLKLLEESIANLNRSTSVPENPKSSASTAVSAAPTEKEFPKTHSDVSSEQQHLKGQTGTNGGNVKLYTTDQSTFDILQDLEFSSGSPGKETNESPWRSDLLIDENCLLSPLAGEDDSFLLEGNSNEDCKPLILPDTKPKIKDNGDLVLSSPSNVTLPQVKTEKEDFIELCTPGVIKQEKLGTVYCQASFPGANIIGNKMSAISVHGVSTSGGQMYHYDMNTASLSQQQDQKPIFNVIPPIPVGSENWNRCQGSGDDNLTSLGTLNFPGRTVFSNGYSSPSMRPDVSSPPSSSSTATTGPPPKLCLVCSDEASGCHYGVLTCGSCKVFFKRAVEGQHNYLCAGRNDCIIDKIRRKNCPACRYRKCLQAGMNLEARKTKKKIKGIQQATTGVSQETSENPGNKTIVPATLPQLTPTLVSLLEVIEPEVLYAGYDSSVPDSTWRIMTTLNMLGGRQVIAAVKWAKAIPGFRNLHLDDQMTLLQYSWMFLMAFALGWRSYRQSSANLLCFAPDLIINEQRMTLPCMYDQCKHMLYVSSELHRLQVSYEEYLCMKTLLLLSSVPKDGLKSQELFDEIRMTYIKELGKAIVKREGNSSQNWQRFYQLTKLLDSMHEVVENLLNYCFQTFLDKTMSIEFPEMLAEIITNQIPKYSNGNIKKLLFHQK

Row | Structure (SMILES) | Potency [1] | activity change, negative = inhibition [2] | Potency [3] | activity change, negative = inhibition [4] | activity, negative = inhibition [5] | Potency [6] | Potency [7] | outcome [8] | Potency [9] | Potency [10] | activity change, negative = inhibition [11] | max response [11, 17] [%] | max response [11, 18] [%] | Potency [12] | Potency [13] | Potency [14] | Potency [15] | Potency [16]
1 | COCCNc1ncnc2ccc(-c3ccc(C(=O)N(C)C)cc3)cc12 | > 11.4 µM (inactive) | -7.19% (inactive) | inactive | 11.8% (inactive) | 0.699% (inactive) | > 46 µM (inactive) | > 46 µM (inactive) | inactive | inactive | inactive | -0.0247% (inactive) | 4.77 | 3.74 | inactive | inactive | inactive | inactive | inactive
2 | Cn1cc(-c2nc3cnc(Oc4ccccc4)nc3n(C)c2=O)c2ccccc21 | > 11.4 µM (inactive) | 0.766% (inactive) | 12.6 µM (active) | -2.6% (inactive) | 24.9% (inactive) | > 9.22 µM (inactive) | > 46 µM (inactive) | inactive |  |  | -0.452% (inactive) | 14.6 | 18.4 | inactive | inactive | inactive |  | inactive
3 | Cn1c(=O)c(-c2ccc(Cl)cc2)nc2cnc(Oc3cccc(Cl)c3)nc21 | > 11.4 µM (inactive) | -7.62% (inactive) | 0.251 µM (active) | -6.5% (inactive) | -0.313% (inactive) | > 9.22 µM (inactive) | > 46 µM (inactive) | inactive | inactive |  | 5.31% (inactive) | 11.8 | 14.2 | inactive | inactive | inactive | inactive | inactive
4 | Cn1cc(-c2nc3cnc(N4CCNCC4)nc3n(C)c2=O)c2ccccc21 | > 11.4 µM (inactive) | 4.46% (inactive) | 15.8 µM (active) | 6.17% (inactive) | 25.8% (inactive) | > 9.22 µM (inactive) | > 46 µM (inactive) | inactive | inactive | inactive | 6.84% (inactive) | 11.6 | 17.7 | inactive | inactive | inactive | inactive | inactive
5 | FC(F)(F)c1ccccc1-c1nc(NCCN2CCOCC2)c2ccccc2n1 | > 11.4 µM (inactive) | -6.06% (inactive) | 12.6 µM (active) | 6.4% (inactive) | 3.19% (inactive) | > 46 µM (inactive) | > 46 µM (inactive) | inactive | inactive | inactive | 4.77% (inactive) | 18.8 | 21.5 | inactive | inactive | inactive | inactive | inactive
6 | COCCNc1ncncc1-c1c(C)noc1C | > 11.4 µM (inactive) | 8.31% (inactive) | inactive | -1.26% (inactive) | 0.118% (inactive) | > 46 µM (inactive) | > 46 µM (inactive) | inactive | inactive | inactive | 3.6% (inactive) | 19.7 | 24.5 | inactive | inactive | inactive | inactive | inactive
7 | O=c1c(-c2ccc(F)c(F)c2)nc2cncnc2n1C1CC1 | > 11.4 µM (inactive) | 3.77% (inactive) | 0.1 µM (active) | 7.2% (inactive) | -6.38% (inactive) | > 9.22 µM (inactive) | > 46 µM (inactive) | inactive | inactive | inactive | 8.82% (inactive) | 20.3 | 27.4 | inactive | inactive | inactive | inactive | inactive
8 | Cc1nc2cnc(N(C)C)nc2n(C2CC2)c1=O | > 11.4 µM (inactive) | -20% (inactive) | 3.98 µM (active) | 4.63% (inactive) | -4.62% (inactive) | > 9.22 µM (inactive) | > 46 µM (inactive) | inactive | inactive |  | 5.93% (inactive) | 14.1 | 18.5 | inactive | inactive | inactive | inactive | inactive
9 | NCCn1c(=O)c(CCc2ccccc2)nc2cncnc21 | > 11.4 µM (inactive) | -1.99% (inactive) | 12.6 µM (active) | -4.68% (inactive) | -4.77% (inactive) | > 9.22 µM (inactive) | > 46 µM (inactive) | inactive | inactive | inactive | 4.81% (inactive) | 26.7 | 29.9 | inactive | inactive | inactive | inactive | inactive
10 | Cc1noc(C)c1-c1cc(NCc2cccs2)ncn1 | > 11.4 µM (inactive) | 17% (inactive) | 0.794 µM (active) | -7.58% (inactive) | 7.7% (inactive) | > 46 µM (inactive) | > 46 µM (inactive) | inactive | inactive | inactive | 5.54% (inactive) | 20.5 | 27.7 | 11.2 µM (active) | 10 µM (active) | 14.1 µM (active) | inactive | inactive
